{"source": "PubChem BioAssay AID1053197", "about": "(The Scripps Research Institute Molecular Screening Center, 2014)", "note": "Hit rate of the full screen: of about 370,000 compounds, about 2,600 (0.7%) were called active. Shown is part of a subset that was picked to be rich in actives. Unmarked numbers belong to inactive results.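 Rule for the calls: active = inhibition above a cutoff: mean of compounds within the control limits plus 3 SD of those (cut at about 17% in these data); inactive = the rest.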", "data": [{"biological_target": "Sialate O-acetylesterase (Homo sapiens) (UniProt Q9HAT2)", "sequence (Q9HAT2 whole entry, looked up)": "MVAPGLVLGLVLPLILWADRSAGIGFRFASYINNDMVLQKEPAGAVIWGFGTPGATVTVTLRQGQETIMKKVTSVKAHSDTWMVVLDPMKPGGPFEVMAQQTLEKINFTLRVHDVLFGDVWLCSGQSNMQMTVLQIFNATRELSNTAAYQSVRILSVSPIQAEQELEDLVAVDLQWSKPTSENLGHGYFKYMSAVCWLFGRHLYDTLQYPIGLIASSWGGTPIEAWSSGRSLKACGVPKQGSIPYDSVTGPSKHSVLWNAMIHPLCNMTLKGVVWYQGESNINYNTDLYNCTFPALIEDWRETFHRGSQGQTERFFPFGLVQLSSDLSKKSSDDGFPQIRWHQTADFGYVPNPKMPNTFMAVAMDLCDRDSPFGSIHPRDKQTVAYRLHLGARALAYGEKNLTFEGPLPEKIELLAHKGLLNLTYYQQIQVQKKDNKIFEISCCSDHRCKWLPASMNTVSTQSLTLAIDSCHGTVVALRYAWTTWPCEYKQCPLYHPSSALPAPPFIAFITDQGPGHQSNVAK", "test": "blockers of sialate O-acetylesterase activity-probe labeling – biochemical, fluorescence polarization, FP-Rh probe, 1536-well HTS, primary screen (AID 1053197);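 note: 0% = plate median of compound wells and 100% = probe without SIAE protein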", "conditions": "SIAE FP-Rh probe binding, at 9.66 µM, active compounds read high", "values": [{"smiles": "COc1ccc(/C=C2\\CC3(OC(C)=O)CCCN2C3)cc1", "note": "(configuration not stated)", "inhibition": "5.11%"}, {"smiles": "COc1ccc(OC)c(CN2CCN(C(=O)CNC(=O)c3cc(C)cc(C)c3)CC2)c1", "inhibition": "21.8% (active)"}, {"smiles": "COc1ccc(C(=O)CSc2nnc(-c3cnccn3)n2-c2ccc(C)cc2)cc1", "inhibition": "4.14%"}, {"smiles": "Oc1ccc(N=Cc2sc3ccccc3c2Cl)cc1", "inhibition": "22.5% (active)"}, {"smiles": "COC(=O)[C@]1(C#N)CC(=O)N(CC2CCCCC2)[C@@H]1c1ccccc1", "inhibition": "2.31%"}, {"smiles": "Cc1cccc(C2c3c(n(C)c(=O)n(C)c3=O)N=C3c4ccccc4C(=O)C32)c1", "note": "(configuration not stated)", "inhibition": "17.7% (active)"}, {"smiles": "Cc1cc(=O)[nH]c(SCC(=O)Nc2ccc(Cl)cc2C)n1", "inhibition": "1.99%"}, {"smiles": "O=C(Nc1ccccc1N1CCCC1)c1ccc(F)c(S(=O)(=O)N2CCOCC2)c1", "inhibition": "20.5% (active)"}, {"smiles": "COc1ccc(CCNc2nc3ccc(C)cc3n3cnnc23)cc1OC", "inhibition": "-5.53%"}, {"smiles": "Cc1nn(-c2ccccc2)c(C)c1NC(=O)COC(=O)c1cc(Cl)ccc1O", "inhibition": "-4.36%"}, {"smiles": "Cc1cccc(N2C(=O)SC(N(CC(=O)O)c3cccc(C)c3)C2=O)c1", "note": "(configuration not stated)", "inhibition": "1.65%"}, {"smiles": "C=CCN(C)CC#Cc1ccccc1", "inhibition": "1.7%"}, {"smiles": "COc1ccccc1-n1c(SCC(=O)O)nc2sc3c(c2c1=O)CCC3", "inhibition": "-0.36%"}, {"smiles": "CC(C)(O)C#Cc1ccc(C(=O)N2CCC(C(N)=O)(N3CCCCC3)CC2)cc1", "inhibition": "22.5% (active)"}, {"smiles": "O=C(NCc1ccco1)/C(=C\\c1cccc([N+](=O)[O-])c1)NC(=O)c1ccco1", "inhibition": "-0.85%"}, {"smiles": "O=C(c1ccncc1)N1CC[C@H]2[C@H](CCCN2Cc2ccc(F)cc2)C1", "inhibition": "2.68%"}, {"smiles": "CCCCOCCCNC(=O)C[C@H]1C[C@@]2(C(=O)OC)C(=C[C@H](C(C)(C)C)O[C@@H]2C)N(CCc2ccc(OC)c(OC)c2)C1=O", "inhibition": "-1.28%"}, {"smiles": "CCCCC[C@H](C)N1C[C@@H](COCc2ccccc2)Oc2cc(N3CCC[C@@H]3CO)ccc2S1(=O)=O", "inhibition": "2.79%"}, {"smiles": "CCC(=O)Nc1ccc2c(c1)C(=O)N(C)[C@@H]1CC[C@@H](CC(=O)NCCc3ccccc3)O[C@H]1CO2", "inhibition": "1.28%"}, {"smiles": "O=[N+]([O-])c1ccccc1NCc1ccc(Cl)cc1", "inhibition": "0.44%"}, {"smiles": "CCC1C(=O)NCCN1C(=O)c1ccc2nc(Cc3ccc(OC)cc3)oc2c1", "note": "(configuration not stated)", "inhibition": "-0.21%"}, {"smiles": "Cc1cc(C(=O)NN=C/C=C/c2ccco2)n[nH]1", "inhibition": "3.3%"}, {"smiles": "COc1cc(C(=O)Nn2c(CC(C)C)nc3ccccc3c2=O)cc(OC)c1OC", "inhibition": "-1.34%"}, {"smiles": "CCOc1cccc(-c2nnc(SCC(=O)NC3CC3)n2C)c1", "inhibition": "-3.03%"}, {"smiles": "Cc1cccc(Cn2c(N3CCN(c4ccccc4)CC3)nc3c2c(=O)n(C)c(=O)n3C)c1", "inhibition": "-1.65%"}, {"smiles": "O=C(NC(=O)c1ccccc1N1CCCCC1)Nc1ccc(Br)cc1", "inhibition": "2.43%"}, {"smiles": "NS(=O)(=O)c1ccc(NC(=S)NC(=O)c2cccnc2)cc1", "inhibition": "1.85%"}, {"smiles": "COc1ccc(CSc2nnc(-c3cccc(C)c3)n2C)cc1", "inhibition": "4.99%"}, {"smiles": "O=C(CC[C@H]1O[C@@H](n2ccc(=O)[nH]c2=O)[C@H](O)[C@@H]1O)N[C@H](Cc1ccccc1)C(=O)NCCCN1CCCC1=O", "inhibition": "47.1% (active)"}, {"smiles": "O=C1CC(c2ccccc2)=NN1c1ccc([N+](=O)[O-])cc1", "inhibition": "19.8% (active)"}, {"smiles": "Cc1ccc(Nc2nc(-c3ccc(O)cc3O)cs2)nc1", "inhibition": "20.7% (active)"}, {"smiles": "COC(=O)C(C)Sc1ccc2nnc(-c3cccc(F)c3)n2n1", "note": "(configuration not stated)", "inhibition": "24.6% (active)"}, {"smiles": "CNC(=S)N/N=C/c1ccc(OCc2ccccc2)c(Br)c1", "inhibition": "-1.33%"}, {"smiles": "CN(C)c1ccc(N/C=C/C(=O)C(F)(F)F)cc1", "inhibition": "17.9% (active)"}, {"smiles": "CCc1ccc(/C=N/NC(=O)c2nnn(-c3nonc3N)c2CN2CCc3ccccc32)cc1", "inhibition": "-0.3%"}, {"smiles": "O=C(Nc1nc2ccc(Cl)cc2s1)c1cc(-c2ccc(Cl)cc2)nc2ccccc12", "inhibition": "-3.74%"}, {"smiles": "Nc1[nH]c(/C=C2/CCCCC2n2[nH]c(=O)n(-c3ccccc3)c2=O)c(Cc2ccccc2)[n+]1Cc1ccccc1", "note": "(configuration not stated)", "inhibition": "10.8%"}, {"smiles": "CC(=O)Nc1ccc(/C=N/Nc2ccc(C(=O)c3c(C)cc4ccccn34)cc2[N+](=O)[O-])cc1", "inhibition": "9.63%"}, {"smiles": "O=[N+]([O-])c1cc([N+](=O)[O-])c2cccnc2c1O", "inhibition": "0.23%"}, {"smiles": "Oc1cc2c(cc1O)CN(C(=S)NCCc1ccc(Cl)cc1)CCC2", "inhibition": "2.67%"}, {"smiles": "CCOc1ccc(-n2c(SCC(=O)Nc3cc(C)c(NC(=O)c4ccccc4)cc3OC)nnc2-c2cccs2)cc1", "inhibition": "-1.97%"}, {"smiles": "CN(c1ccc(O)cc1)c1nc(-c2cccnc2)cs1", "inhibition": "7.08%"}, {"smiles": "Cc1c(CN2CCCCC2)c(O)n(CCO)c(=O)c1C#N", "inhibition": "-5.55%"}, {"smiles": "CCOC(=O)c1nnn(-c2nonc2OC)c1-c1ccccc1", "inhibition": "1.88%"}, {"smiles": "CC(C)(C)OC(=O)NCc1cc(F)ccc1/C=C/S(=O)(=O)NCCc1ccccc1", "inhibition": "-1.86%"}, {"smiles": "Cc1ccc(Cn2cc(CN3[C@@H](CC(C)C)COc4ccc(Cl)cc4S3(=O)=O)nn2)cc1", "inhibition": "1.1%"}, {"smiles": "Nc1ncnc2c1ncn2[C@@H]1O[C@H](C(=O)N2CCSC2)[C@@H](O)[C@H]1O", "inhibition": "1.67%"}, {"smiles": "CC1CCCCC1NC(=O)/C(C#N)=C/C=C/c1ccccc1[N+](=O)[O-]", "note": "(configuration not stated)", "inhibition": "17.2% (active)"}, {"smiles": "COC(=O)CN1C(=O)C(O)=C(C(C)=O)C1c1ccc([N+](=O)[O-])cc1", "note": "(configuration not stated)", "inhibition": "-9.46%"}, {"smiles": "Cc1ccc(Cn2cc(COC(=O)N(C)Cc3ccccc3)nn2)cc1", "inhibition": "2.24%"}, {"smiles": "CCN(/N=C/c1ccccc1)c1cc(=O)n(C)c(=O)[nH]1", "inhibition": "10.2%"}, {"smiles": "COc1ccc(-c2cc(C(=O)NC(Cc3c[nH]c4ccccc34)C(=O)O)c(C)o2)cc1OC", "note": "(configuration not stated)", "inhibition": "17.2% (active)"}, {"smiles": "COc1cccc(N(C)C(=O)[C@@H](C)[C@@H](O)c2ccc3ccccc3c2)c1", "inhibition": "-4%"}, {"smiles": "O=C(NCc1ccco1)/C(=C/c1cccc([N+](=O)[O-])c1)NC(=O)c1ccco1", "inhibition": "-7.3%"}, {"smiles": "CCC(Oc1ccccc1)C(=O)OCC(=O)Nc1c(C)nn(-c2ccccc2)c1C", "note": "(configuration not stated)", "inhibition": "5.85%"}, {"smiles": "COc1ccc2[nH]c(=S)cc(C)c2c1", "inhibition": "23.9% (active)"}, {"smiles": "COc1ccc(C(=O)OCCN(C)C2CN(Cc3cn(Cc4cccc(C)c4)nn3)S(=O)(=O)C2)cc1OC", "note": "(configuration not stated)", "inhibition": "-4.69%"}, {"smiles": "COc1ccc(N2CCN(CCNS(=O)(=O)c3ccc([N+](=O)[O-])cc3)CC2)cc1", "inhibition": "1.89%"}, {"smiles": "CN(C)c1ccc(NC(=O)NC2CCCCN(Cc3ccc(Cl)cc3)C2=O)cc1", "note": "(configuration not stated)", "inhibition": "11.1%"}, {"smiles": "COc1ccc(NC(=O)/C(N=Nc2cccc(S(=O)(=O)Nc3ccc(SC(F)F)cc3)c2)=C(\\C)O)cc1", "inhibition": "17.2% (active)"}, {"smiles": "CCC(CO)Nc1cccc2c1S(=O)(=O)N(Cc1cn(Cc3ccccc3C(F)(F)F)nn1)Cc1ccccc1O2", "note": "(configuration not stated)", "inhibition": "7.92%"}, {"smiles": "CCOc1ccc2nc(NC(=O)CSc3nc4c(c(=O)n(C)c(=O)n4C)n3CC)sc2c1", "inhibition": "-3.15%"}, {"smiles": "CCCCC(=O)N[C@@H]1CC[C@@]23CCCN2C(=O)CCC[C@H]3[C@H]1C", "inhibition": "-5.34%"}, {"smiles": "CC(C)CNS(=O)(=O)CC1NCCc2ccccc21", "note": "(configuration not stated)", "inhibition": "-2.16%"}, {"smiles": "CC(=O)Nc1ccc(Nc2cc(C)nc(Nc3ccc(NC(C)=O)cc3)n2)cc1", "inhibition": "19.1% (active)"}, {"smiles": "COc1cccc(Cn2cc(COC(=O)Nc3ccc(F)cc3)nn2)c1", "inhibition": "-7.19%"}, {"smiles": "C/C(N)=C(/C#N)C(=O)COC(=O)C1=NN(c2ccccc2)C(=O)CC1", "inhibition": "0.03%"}, {"smiles": "CCOC(=O)C1CSCCS(=O)(=O)N1Cc1ccc(Cl)cc1", "note": "(configuration not stated)", "inhibition": "-6.12%"}, {"smiles": "CCOC(=O)C1(Cc2ccccc2)CCN(Cc2cn(C(C)=O)c3ccccc23)CC1", "inhibition": "-0.8%"}, {"smiles": "C/C(=N\\NC(=O)c1cccnc1)c1ccc(-n2ccnc2)cc1", "inhibition": "2.74%"}, {"smiles": "O=C(N1CCOCC1)N1CC[C@H]2[C@H](CCCN2Cc2ccc(F)cc2)C1", "inhibition": "0.67%"}, {"smiles": "CC(C)(C)c1ccc(C(=O)Nc2cc(Cl)c(Br)cc2C(=O)O)cc1", "inhibition": "-77.3%"}, {"smiles": "COc1cc(/C=C(\\C#N)C(=O)Nc2ccc3ccccc3c2)c([N+](=O)[O-])cc1OC", "inhibition": "-1.47%"}, {"smiles": "COc1ccccc1C(=O)NC1CCCCN(C(C)C)C1=O", "note": "(configuration not stated)", "inhibition": "0.76%"}, {"smiles": "COC(=O)c1cc(S(=O)(=O)N2CCN(C(=O)C3CCCO3)CC2)cn1C", "note": "(configuration not stated)", "inhibition": "-4.53%"}, {"smiles": "COc1ccc(C(=O)OCCN2CCN(C3CN(Cc4cn(Cc5ccccc5F)nn4)S(=O)(=O)C3)CC2)cc1OC", "note": "(configuration not stated)", "inhibition": "3.42%"}, {"smiles": "Cc1cc(NS(=O)(=O)c2ccc(NC(=O)CSc3nnc(SCc4ccc(F)cc4)s3)cc2)nc(C)n1", "inhibition": "-8.85%"}, {"smiles": "Cc1ccc(NC(=S)NCCN2CCOCC2)cc1", "inhibition": "57.3% (active)"}, {"smiles": "COc1ccc(C2C3=C(OC(C)=O)c4ccccc4C3=Nc3c2c(=O)n(C)c(=O)n3C)cc1", "note": "(configuration not stated)", "inhibition": "1.68%"}, {"smiles": "Cc1c[nH]c2cccc(-c3ccc(Cl)cc3)c12", "inhibition": "4.94%"}, {"smiles": "Oc1ccc(N2CCN(C(=S)NCc3ccccc3)CC2)cc1", "inhibition": "10.2%"}, {"smiles": "Cc1ccc(C(=O)N/C(=C/c2ccc(-c3cccc([N+](=O)[O-])c3)o2)C(=O)NCCCN(C)C)cc1", "inhibition": "21.2% (active)"}, {"smiles": "CC(C)N1CCCCC(NC(=O)C(C)(C)C)C1=O", "note": "(configuration not stated)", "inhibition": "-4.73%"}, {"smiles": "Cc1cccc(C)c1NC(=O)CN(C)C(=O)CCC(=O)c1ccccc1", "inhibition": "19.1% (active)"}, {"smiles": "CCCCNC(=O)C[C@H]1C[C@@]2(C(=O)OC)C(=C[C@H](COCc3ccccc3)O[C@@H]2C)N(Cc2ccc(Cl)cc2Cl)C1=O", "inhibition": "11.1%"}, {"smiles": "CCCCn1c(N)c(N(CCC(C)C)C(=O)c2ccc([N+](=O)[O-])o2)c(=O)[nH]c1=O", "inhibition": "1.61%"}, {"smiles": "CSc1ccc(C=Nn2c(-c3ccc(F)cc3)n[nH]c2=S)cc1", "inhibition": "2.39%"}]}]}
